Results from PubChem BioAssay (NCATS).
Results filed as inconclusive are left out. A number with no mark means an inactive call. Activity calls are given as the source filed them. Calls follow the shape of the dose curve; as a rule, active = well fitted inhibition curve with a large enough effect; inconclusive = small, poorly fitted or top-dose-only effect; inactive = no such curve, though single readings can be large or run the other way.

Assay: BET inhibitor-based combinations targeting novel dependencies in MECOM-rearranged (r) AML: SET-2 cell line (AID 2202231); also: nearly all actives have a fitted effect of over 35% in size;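 as to viability: plate controls were DMSO treated cells for no effect and wells without cells for full effect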
Settings: SET-2 AML cells viability, CellTiter-Glo luminescence, 48 h; viability: stronger effect = lower value, series mostly up to about 46 µM
In short: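 500 cells/well; 11-pt dose curve; 48 h, standard incubator; CellTiter-Glo luminescence after 15 min RT; DMSO/empty-well normalization; AUC plus Z-AUC (mean-centered within each line).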
Potency is read from the fitted curve at half-maximal effect.

Row | Compound | viability [%] | Potency
1 | CCC(C)(C)c1ccc(CC(C)CN2C[C@@H](C)O[C@@H](C)C2)cc1 (some centres undefined) | 82.6 | 
2 | CCOc1cc(N)c(Cl)cc1C(=O)NCC1CN(Cc2ccc(F)cc2)CCO1 (centres undefined) | 105 | 
3 | CCCC1OC2C[C@@H]3[C@H]4CCC5=CC(=O)C=C[C@]5(C)[C@H]4C(O)C[C@]3(C)[C@]2(C(=O)CO)O1 (some centres undefined) | 98.3 | 
4 | COc1ccc(-c2coc3cc(O)cc(O)c3c2=O)cc1 | 45.9 | 
5 | CCCCOCCOc1nc(-c2ccc(C(=O)O)c(F)c2)sc1C | 85.8 | 
6 | NC(=O)c1ccc(I)c([N+](=O)[O-])c1 | 105 | 
7 | O=C(/C=C/N1C[C@H]2C[C@@H]1CN2c1ccccn1)c1ccccc1O |  | 0.372 µM (active)
8 | COc1ccc(C(=O)CC(=O)c2ccc(C(C)(C)C)cc2)cc1 | 107 | 
9 | Cc1ccc(NC(=O)c2cccc(N(C)C)c2)cc1NC(=O)c1ccc(O)cc1 | 90.3 | 
10 | NC(=O)c1ccc(-c2nc(-c3ccc4c(c3)OCCO4)c(-c3ccccn3)[nH]2)cc1 | 104 | 
11 | COC(=O)C[C@](O)(CCCC(C)(C)O)C(=O)O[C@@H]1C(OC)=C[C@]23CCCN2CCc2cc4c(cc2[C@H]13)OCO4 |  | 0.148 µM (active)
12 | COc1ccccc1C(=O)Nc1cc2c(cc1N1CCCCC1)n(C)c(=O)n2C | 101 | 
13 | CN1CCN(c2ncc(-c3cc(Cl)cc(Cl)c3Cl)c(N)n2)CC1 |  | 23.5 µM (active)
14 | COc1ccc(C[C@@H](C)[C@@H](C)Cc2ccc(OC)c(OC)c2)cc1OC |  | 18.6 µM (active)
